MRP-1 activ – activators of MRP-1; H69AR cells + doxorubicin, viability rescue, CellTiter-Glo; viability increase, % at 10 µM; 0.61% of 140,000 active; AID 799;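 active = viability gain under doxorubicin at or above a set limit, the compound median plus 3 SD, cut at about 4.7% in these data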;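 also: MRP-1 overexpressing cells given doxorubicin 25 µM after compound pretreatment; 18-22 h compound pretreatment then 72 h with doxorubicin before readout; 0% = doxorubicin-only wells and 100% = vehicle-treated cells without doxorubicin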
sEH inhibitor – soluble epoxide hydrolase (human) inhibition | P34913 | recombinant human sEH enzymatic activity assay | inhibition, % at 2 µM | 0.34% of 91,000 active | AID 707; in the data active = inhibition above about 80%
Target sequence (P34913 whole entry, looked up): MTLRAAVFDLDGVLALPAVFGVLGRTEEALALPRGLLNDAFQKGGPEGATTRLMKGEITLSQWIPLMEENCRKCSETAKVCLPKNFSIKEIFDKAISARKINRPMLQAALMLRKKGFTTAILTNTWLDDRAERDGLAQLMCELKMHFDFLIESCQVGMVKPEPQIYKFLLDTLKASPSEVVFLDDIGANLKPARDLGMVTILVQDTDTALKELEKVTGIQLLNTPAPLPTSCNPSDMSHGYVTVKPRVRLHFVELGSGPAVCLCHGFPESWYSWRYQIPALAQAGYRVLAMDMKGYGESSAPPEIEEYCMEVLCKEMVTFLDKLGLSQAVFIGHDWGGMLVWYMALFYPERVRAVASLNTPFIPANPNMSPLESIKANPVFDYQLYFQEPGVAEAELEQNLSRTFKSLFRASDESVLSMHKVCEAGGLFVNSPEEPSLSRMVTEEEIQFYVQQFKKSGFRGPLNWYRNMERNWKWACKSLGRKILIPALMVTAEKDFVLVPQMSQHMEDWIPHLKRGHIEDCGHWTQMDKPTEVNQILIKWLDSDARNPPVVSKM
sEH act – increases human soluble epoxide hydrolase activity | activation, % at 2 µM | P34913 | 0.04% of 91,000 active | purified human sEH enzymatic activity, activator screen; in the data active = activation above about 37%
Measles CPE – protection of cells from measles virus. Measles virus-infected cells, CPE protection, absorbance. protection (pct of control), % at 4 µM. 1.5% of 140,000 active. AID 841; in the data active = protection mostly above about 24%, no sharp cut-off; inactive = mostly below about 26%
SDO1 yeast rescue – sdo1-depleted yeast growth rescue; AID 817; z-score at 10 µM; 0.21% of 140,000 active; S. cerevisiae sdo1-depleted JHY4D growth rescue, OD600 30 h; hits give high values; pdr5 snq2 efflux-pump mutant strain;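 active = z-score above 3 at both the 24 hr and the 30 hr optical density reads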;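 also: z-score against mean and SD of all compound wells on the same plate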
MRP reversal – reverses drug resistance mediated by MRP. H69AR cells + 2 uM doxorubicin, CellTiter-Glo, 72 h. 0.04% of 85,000 active. differential viability (reversal), % at 10 µM. AID 602;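 active = viability drop by adding the cancer drug above about 55%, with treated viability meeting a 40% cutoff, limit read from the data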;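 also: viability without doxorubicin minus viability with 2 µM doxorubicin for each compound; larger differential means the compound sensitizes cells more to doxorubicin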
Active calls of the source: *; nt = not tested or not shown. An excerpt weighted towards active compounds, which were near 2.5% of everything screened.

SMILES	MRP-1 activ	sEH inhibitor	sEH act	Measles CPE	SDO1 yeast rescue	MRP reversal
CCOC(=O)c1c(-c2ccccc2Cl)csc1NC(=O)CSc1nc(C)cc(=O)[nH]1	-1	nt	nt	9	-0.14	nt
CCCCCCNCc1c(F)cccc1Cl	0	nt	nt	57*	0.47	nt
CCOC(=O)N1CCN(c2nc(-c3cccc(OC)c3)cc(C(F)(F)F)n2)CC1	8.7*	-5	4	6	-0.93	26
O=C(CSc1ncnc2sc3c(c12)CCCC3)c1ccco1	-1	2	-3	46*	-1.1	12
NC(N)=NC(N)=Nc1ccc(SC(F)(F)F)cc1	-2	nt	nt	24*	1.5	nt
COc1ccc(C2NCCC3(O)CCCCC23)c(OC)c1OC (stereo not given)	0	-5	5	35*	1.4	-12
O=C(O)CSc1c(-c2cccs2)[nH]c2ccccc12	-3	nt	nt	40*	0.86	nt
COC(=O)c1ccc(Cl)c(NC(=O)CN2CCN(Cc3ccccc3)CC2)c1	-2	-5	7	36*	-0.79	18
O=C(Nc1cccc(C(F)(F)F)c1)N1CCC(c2nc(-c3ccc(F)cc3)no2)CC1	-1	93*	-93	10	-1.9	-2
Cc1cccc(Nc2nnc(SCC(=O)Nc3cccnc3Cl)s2)c1	8.1*	nt	nt	15	-0.23	nt
CCOC(=O)CCCCC(=O)c1[nH]c(=O)[nH]c1CSc1nc(-c2ccccc2)c(C#N)c(=O)[nH]1	6.4*	10	-11	11	-0.35	3
CCCS(=O)(=O)N1CCN(C(=O)c2cccc(OC)c2)CC1	0	nt	nt	5	0.37	1
CCOC(=O)c1cnn(-c2ccccn2)c1N	7.5*	6	-7	37	0.67	0
CCC(C)[C@H](NC(=O)NC1CCN(Cc2ccccc2)CC1)C(=O)OC (stereo not given in full)	1	0	1	7	1.3	7
CCOC(=O)C1C(=O)Nc2nc3ccccc3n2C1C(C)C (stereo not given)	-2	-1	2	8	0.13	9
COc1ccc(C(=O)N2CCN(c3ccccn3)CC2)cc1	0	-3	1	45*	0.43	23
COc1ccc(CCNC(=O)CSCc2ccc(Cl)cc2)cc1OC	5.0*	nt	nt	7	-0.44	nt
CCOc1ccc2nc(SCC(=O)Nc3cc4c(cc3C(C)=O)OCO4)[nH]c2c1	-2	-1	5	12	-0.73	nt
Cc1ccccc1NC1=C(C(=O)c2ccccc2)N(C)S(=O)(=O)c2ccccc21	-2	5	-3	3	-1.2	nt
O=C(Oc1ccc(N(Cc2cccs2)C2=NS(=O)(=O)c3ccccc32)cc1)c1ccccc1F	0	-7	5	28*	-1.3	-8
C=C(C)C(=O)NC1=NN(c2ccccc2)C(=O)C1	6.0*	nt	nt	8	-0.18	nt
Cc1ccc(S(=O)(=O)NC(=O)c2cc(C)n(-c3ccc(N(C)C)cc3)c2C)cc1	0	nt	nt	4	0.9	nt
CN(/C(=N\S(=O)(=O)c1ccccc1)C(F)(F)F)c1ccccc1	0	-13	14	18	1.2	nt
S=c1[nH]nc(-c2ccncc2)n1/N=C/c1ccccc1	-3	nt	nt	3	0.62	nt
O=C(Nc1ccc2oc(-c3ccccc3)nc2c1)c1cccnc1	-1	16	-14	59*	-0.3	-5
SMILES	MRP-1 activ	sEH inhibitor	sEH act	Measles CPE	SDO1 yeast rescue	MRP reversal
CCC(=O)N1CCc2cc(Br)cc(S(=O)(=O)N3CCN(c4ccccn4)CC3)c21	nt	nt	nt	nt	nt	10
Cc1sc2nc(C3CC3)nc(N3CCN(S(=O)(=O)c4ccc(F)cc4)CC3)c2c1C	6.6*	-4	2	8	-0.51	-21
CCS(=O)(=O)Nc1ccc(-c2nnc(SCC(=O)c3cccc(OC)c3)o2)cc1	2	1	-1	6	0.15	-12
CCc1nnc(NC(=O)CN2C(=O)c3ccccc3S2(=O)=O)s1	-2	1	2	40*	1.1	9
Cc1ccc(Oc2nccc(-c3ccc(Cl)cc3)n2)cc1	3	-7	5	6	-1.4	nt
CCOc1cc(Br)ccc1S(=O)(=O)NCc1ccccc1	-3	-4	7	17	0.5	nt
CC(=O)N1CCN(C2c3cccc4cccc(c34)C2NS(=O)(=O)c2ccccc2)CC1 (stereo not given)	-2	10	-8	4	0.28	25
O=C(CSc1nnc(SCc2cccc3ccccc23)s1)N=Nc1c(O)[nH]c2ccccc12	-7	nt	nt	6	-0.49	nt
CN1CCN(C(=O)c2ccc(-n3cccc3)cc2)CC1	-1	8	-5	7	1.3	nt
CCC(=O)N1CCc2cc(S(=O)(=O)CCC(=O)NCCC3=CCCCC3)ccc21	-1	86*	-87	22	1.1	14
